# Screening data (PubChem)
# LGR2 antag = inhibitors of bursicon-induced LGR2 CRE-luciferase signal, primary screen, cell-based, HEK293, CRE-luciferase reporter, bursicon stimulation; inhibition, % at 9.99 µM; AID 720647, 2013; Drosophila bursicon receptor LGR2 (rickets); 0.35% of 380,000 active; bursicon-stimulated, 4 h;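 active means drop in luminescence signal, shown as inhibition above about 50% in the replicate tests, limit read from the data, passing the limit was not always enough; inconclusive means probably only some replicates passing the limit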;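 further: agonist challenge used bursicon conditioned medium at about half maximal strength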
# SIRT5 block = SIRT5 desuccinylase inhibitors, primary screen, biochemical, fluorescence imaging, single point, set 5; AID 652115, 2013; NAD-dependent protein deacylase sirtuin-5, mitochondrial (Homo sapiens), Q9NXA8; 1.1% of 330,000 active; Purified SirT5, succinyl-peptide AMC, trypsin-coupled fluorescence; inhibition, % at 15 µM; in the data active means inhibition above about 15%; inconclusive means no clear call, values can overlap the other calls
# Target sequence (Q9NXA8 whole entry, looked up): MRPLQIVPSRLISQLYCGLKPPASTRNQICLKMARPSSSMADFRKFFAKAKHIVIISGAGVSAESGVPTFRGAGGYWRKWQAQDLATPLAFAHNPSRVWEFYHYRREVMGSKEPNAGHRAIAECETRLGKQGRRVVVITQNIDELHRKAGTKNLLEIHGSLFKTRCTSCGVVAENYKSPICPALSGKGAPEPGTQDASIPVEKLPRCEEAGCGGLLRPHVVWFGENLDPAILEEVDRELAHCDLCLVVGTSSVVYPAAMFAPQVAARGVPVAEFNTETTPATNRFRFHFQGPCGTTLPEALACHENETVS
# rRNA inh HTS = reduced GFP signal of wild-type E. coli, primary screen, bacterial rRNA inhibitor project, GFP/RFP fluorescence, OD600, single point. E. coli WT GFP vs humanized-ribosome RFP mutants, 24 h; hits give low values; DMSO median 0, no signal -100. GFP signal change (wild-type ribosome), % (no concentration beside the values). 1.6% of 350,000 active. AID 720706, 2013;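 active means significant combined selectivity score with lowered wild-type GFP, culture density cut under 30%, mutant RFP and density less affected; inactive means any of these conditions unmet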
# EWS-Fli inh = EWS/Fli-driven NR0B1 reporter inhibitors, primary screen, A673 cells, NR0B1 luciferase, luminescence, MLPCN library; viability-normalised; inhibition, % at 12.6 µM; 0.67% of 350,000 active;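 active means mean inhibition of at least 50% after viability correction, with every replicate also passing that limit; inconclusive means mean reaches 50% but only one of two replicates passes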;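 further: firefly luciferase signal divided by Alamar Blue viability fluorescence both relative to DMSO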
# PGC1a acetyl inh = inhibitors of PGC1a acetylation signal, primary screen, cell-based, U2OS, AlphaScreen, inhibitor mode | AlphaScreen anti-acetyl-lysine; with virally co-expressed GCN5 acetyltransferase | inhibition, % at 15.6 µM | 0.17% of 350,000 active;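 active means every replicate shows inhibition of at least 40%; inconclusive means mean inhibition at least 40% but some replicate below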;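 further: 0% = neutral control wells and 100% = positive control wells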
# PAX8 inh HTS = inhibitors of PAX8-driven TPO luciferase reporter, primary screen, RMG-I cells, single concentration. SteadyGlo, 24 h. inhibition, % at 12.6 µM. 1.2% of 360,000 active;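 active means mean replicate inhibition at least 60% with every replicate also reaching 60%; inconclusive means only one of the two criteria is met; inactive means mean below 60% and not all replicates reaching 60%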;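 further: luciferase light reporting Pax8 driven TPO promoter activity; plate controls were median of neutral control wells for no effect and mitoxantrone controls for full effect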
# * = called active by the depositor; ? = inconclusive; . = no result given; ! = repeats disagree. Hits are enriched below; roughly 3.4% of the tested compounds scored in any of these assays.
SMILES,LGR2 antag,SIRT5 block,rRNA inh HTS,EWS-Fli inh,PGC1a acetyl inh,PAX8 inh HTS
COc1cc(/C=c2\s/c(=C\C(=O)C(C)(C)C)[nH]c2=O)cc(OC)c1OC,9,2,-18*,19,.,17
Cc1noc(C)c1NC(=O)N(C)C[C@@H]1Oc2ccc(NC(=O)NC3CCCCC3)cc2C(=O)N([C@@H](C)CO)C[C@@H]1C,15,0,1,3,6,.
CC(C)(CC(=O)O)CC(=O)O,-8,-4,11,-4,7,-21
Nc1[nH]c(C(=O)c2ccccc2)c(-c2ccccc2[N+](=O)[O-])c1C(=O)NCCc1c[nH]c2ccccc12,.,.,-38*,15,.,24
CN(C[C@@H]1N[C@@H](CO)[C@@H]1c1ccc(-c2cccc(F)c2)cc1)S(C)(=O)=O,4,-3,-1,-2,-7,10
COc1ccc2c3c(n(C)c2c1)[C@H](CO)N(S(C)(=O)=O)CC31CN(C(=O)C2CCC2)C1,-2,0,1,-5,.,-20
O=C(COC(=O)/C(=C/c1cccs1)c1cccs1)NC(c1ccccc1)c1ccccc1,40,.,.,.,.,93*
CCOC(=O)C1CCCN(C(=O)c2ccc3nc(-c4cccc(OC)c4)oc3c2)C1 (centres undefined),-57,1,-35*,.,-2,-72
Cc1cc(/C=N/n2cnnc2)c(C)n1-c1ccc(OCc2ccccc2F)cc1,19,1,-43*,8,12,.
CC1(C(=O)NCCc2ccccc2)Cc2c(-c3ccc4c(c3)OCO4)ccnc2O1 (centres undefined),5,.,.,58*,-8,25
CCC(=O)N1[C@H](CO)[C@@H](c2ccccc2)C12CN(C(=O)c1cnccn1)C2,6,-2,6,-3,8,-7
C[C@@H]1CN([C@@H](C)CO)S(=O)(=O)c2ccc(C#Cc3ccccc3)cc2O[C@H]1CN(C)C,2,-1,2,20,-33,.
COc1ccc2c3c([nH]c2c1)[C@H](CO)N(C(=O)c1ccccn1)CC31CN(S(C)(=O)=O)C1,-12,0,4,1,-2,.
COCCNC(=O)C[C@H]1CC[C@@H]2[C@H](COC[C@H](O)CN2C(=O)Nc2ccccc2OC)O1,-20,-1,3,.,-2,.
COc1ccccc1C#Cc1ccc([C@@H]2[C@H](C#N)N(C(=O)C3CCC3)[C@H]2CO)cc1,15,-1,-8,-11,-4,7
O=C(NCCO)Nc1ccc(Cl)cc1,4,19*,5,2,4,14
CC(C)NC(=O)NCC[C@@H]1CC[C@@H](NC(=O)CN(C)C)[C@@H](CO)O1,12,2,0,-4,16,-12
N#C/C(=N\Nc1ccc(S(=O)(=O)N2CCCCCC2)cc1)C(N)=S,-20,10,-58,-4,.,-25
C/C=C/c1ccc2c(c1)O[C@H](CN(C)C(=O)NCCC)[C@H](C)CN([C@@H](C)CO)S2(=O)=O,-1,0,-4,-1,6,-13
O=C(Cn1cnc(S(=O)(=O)N2CCCC2)c1)Nc1cccc(Br)c1,-8,19*,3,.,1,-5
COCC(=O)N1C[C@H](C)[C@@H](OC)CN(C)C(=O)c2cc(NS(C)(=O)=O)ccc2OC[C@H]1C,.,.,4,.,.,.
C[C@@H]1CN([C@H](C)CO)S(=O)(=O)c2ccc(C#Cc3ccc(F)cc3)cc2O[C@@H]1CN(C)C(=O)NC1CCCC1,11,2,-2,19,20,.
CCOCC(=O)NC1CCc2cc(OC)c(OC)c(OC)c2-c2ccc(SC)c(=O)cc21 (centres undefined),11,.,15,?,-3,86*
C[C@@H]1CCCCO[C@H](CN(C)Cc2ccc(C(F)(F)F)cc2)[C@@H](C)CN([C@@H](C)CO)C(=O)c2cc(NS(=O)(=O)c3ccccc3)ccc2O1,23,20*,-12,24,-2,88*
COc1cc(NC(=O)Cn2ncc(Cl)c(Cl)c2=O)c(C)cc1[N+](=O)[O-],105*,2,8,76*,.,91*
SMILES,LGR2 antag,SIRT5 block,rRNA inh HTS,EWS-Fli inh,PGC1a acetyl inh,PAX8 inh HTS
COc1ccc(CN(C)C[C@H]2OCCCC[C@H](C)Oc3ccc(NC(=O)Nc4ccc(C(F)(F)F)cc4)cc3C(=O)N([C@@H](C)CO)C[C@H]2C)cc1,.,8,4,67*,7,106*
CC(=O)Nc1ccc(S(=O)(=O)Oc2ccc(/C=N/NC(=O)c3ccc(Cl)cc3)cc2)cc1,.,.,.,.,-34,.
Cc1ccccc1/C=C1\C(=O)Nc2ccc(F)cc21,4,-4,-5,-8,-8,24
CC(=O)Nc1cccc(-c2ccnc3c2CC(C)(C(=O)NCc2cccc(Cl)c2)O3)c1 (centres undefined),-15,-2,0,20,-16,12
CN1C(=O)c2cc(NC(=O)c3ccc(Cl)cc3)ccc2OC[C@@H]2O[C@H](CC(=O)NCc3cccc(F)c3)CC[C@H]21,2,-1,-8,-4,10,11
C[C@@H]1CN([C@H](C)CO)C(=O)c2cc(NC(=O)Nc3ccc(F)cc3)ccc2O[C@H]1CN(C)Cc1ccc(-c2ccccc2)cc1,16,9,-5,11,10,.
COc1ccc([Si](C)(C)[C@@H]2[C@@H](CCn3cc(CCO)nn3)O[C@]3(C(=O)N(Cc4cccc(N5CCOC5=O)c4)c4ccccc43)[C@H]2C)cc1,.,7,.,5,1,100*
CCCC#Cc1ccc2c(c1)O[C@H](CN(C)CC1CCOCC1)[C@H](C)CN([C@H](C)CO)S2(=O)=O,3,8,4,1,-3,-5
C[C@@H]1CN([C@@H](C)CO)C(=O)c2cc(NS(=O)(=O)c3ccc(Cl)cc3)ccc2O[C@@H](C)CCCCO[C@@H]1CN(C)Cc1ccc2c(c1)OCO2,-22,16*,-3,13,-2,71*
Cc1cccc(NC(=O)c2cnc3ccccn3c2=O)c1,.,-10,.,58*,.,-224
CO[C@H]1CN(C)C(=O)c2ccc(NC(=O)c3ccc(F)cc3)cc2OC[C@H](C)N(C(=O)CN(C)C)C[C@@H]1C,-5,.,0,-4,-30,.
Cc1noc(C)c1S(=O)(=O)N(C)C[C@H]1OCCCC[C@@H](C)Oc2ccc(NC(=O)Nc3cccc4ccccc34)cc2C(=O)N([C@@H](C)CO)C[C@H]1C,7,7,-1,8,-11,4
CS(=O)(=O)N1CCN(c2ccccc2NC(=S)NC(=O)c2ccco2)CC1,-4,-1,-28*,.,.,2
COc1nc(OC)nc(Oc2ccc(Cl)cc2[N+](=O)[O-])n1,-9,-9,6,5,.,1
COc1ccc(CNCCC(c2ccc(OC(C)C)cc2)c2ccccc2OC)cc1OC (centres undefined),-4,1,-52,?,-4,39
CC(=O)N(CCOc1ccccc1)CCOc1ccccc1,-46,-2,-23*,-15,.,-15
Cn1c(=O)[nH]c(=O)c2c1nc([N+](=O)[O-])n2Cc1ccccc1,?,0,16,31,.,101*
C/C(=N/NC(=O)c1ccc(C)s1)c1cccc(NC(=O)c2ccoc2C)c1,-13,17*,-18,-15,.,-27
